Sampled rows, rich in hits. Any-hit rate of the full collection: about 11%.
ALDH1A1 inh – qHTS Assay for Inhibitors of Aldehyde Dehydrogenase 1 (ALDH1A1); Aldehyde dehydrogenase 1A1 (Homo sapiens), P00352; Purified ALDH1A1, NADH fluorescence, propionaldehyde substrate; Potency, µM (titrated, usually from 75.3 µM), for inactives: top-dose activity, negative = inhibition, hits mostly inhibitors; 220,000 tested, 7.3% active; AID 1030, 2008;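 also: potency is read from the fitted curve at half-maximal effect; plate controls were no enzyme wells and a reference inhibitor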
Target sequence (P00352 whole entry, looked up): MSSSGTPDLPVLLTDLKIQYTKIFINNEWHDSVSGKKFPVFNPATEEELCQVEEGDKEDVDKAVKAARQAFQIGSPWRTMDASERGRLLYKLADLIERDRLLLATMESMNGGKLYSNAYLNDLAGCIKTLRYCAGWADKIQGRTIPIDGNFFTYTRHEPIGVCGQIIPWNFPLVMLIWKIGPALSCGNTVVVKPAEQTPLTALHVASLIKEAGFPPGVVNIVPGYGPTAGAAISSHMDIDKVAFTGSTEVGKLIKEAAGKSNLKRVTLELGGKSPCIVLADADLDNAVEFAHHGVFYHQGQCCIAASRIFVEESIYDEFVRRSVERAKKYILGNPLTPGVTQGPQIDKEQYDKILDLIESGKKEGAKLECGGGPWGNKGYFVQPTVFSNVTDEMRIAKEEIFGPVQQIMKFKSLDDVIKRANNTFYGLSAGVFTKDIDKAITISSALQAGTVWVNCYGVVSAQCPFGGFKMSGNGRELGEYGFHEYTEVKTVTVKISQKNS
PNC assembly inh – High Content Assay for Compounds that inhibit the Assembly of the Perinucleolar Compartment; PC3M PTB-GFP, PNC prevalence imaging, 16 h; stronger effect = lower value; activity change (PNC), negative = inhibition, % at 10 µM; 140,000 tested, 3.1% active; AID 2417, 2010;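 active = readout at or below -70, meaning at least 70% loss of cells showing the perinucleolar compartment, a nuclear body marking cancer cells; inconclusive = readout between -30 and a set limit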;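 also: plate controls were DMSO wells for no effect and camptothecin positive control wells for full effect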
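Read-out is percentage of cells bearing a perinucleolar compartment, from automated 20x imaging of fixed, Hoechst-stained PC3M PTB-GFP cells. Cells were seeded 4 h, then exposed 16 h to compound (23 nl of library stock) in duplicate plates.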
HPGD block – qHTS Assay for Inhibitors of HPGD (15-Hydroxyprostaglandin Dehydrogenase); 15-hydroxyprostaglandin dehydrogenase [NAD(+)] (Homo sapiens), P15428; purified HPGD, NADH fluorescence kinetic, PGE2 substrate; Potency, µM, for the others: at the top dose activity change, negative = inhibition, most hits filed as inhibitors; 150,000 tested, 4.3% active; AID 894, 2007; also: potency is read from the fitted curve at half-maximal effect
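NADH formation kinetics: reaction with 30 uM PGE2 and 1 mM NAD+ (final), 20 nM enzyme, Tris-HCl pH 8 with Tween 20, after 15 min compound preincubation at room temperature. Fluorescence change, last versus first of five reads.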
* = called active by the depositor; ? = inconclusive; . = not tested or not shown; [ ] = dose if it differs, or a comment. Unless noted, calls follow the shape of the dose curve; as a rule, active = well fitted inhibition curve with a large enough effect (not every such curve was filed as active); inconclusive = small, poorly fitted or top-dose-only effect, or another doubt; inactive = no such curve, though single readings can be large or run the other way. Unless noted, % is scaled to controls: 0 for no effect and ±100 for the full control effect.

SMILES | ALDH1A1 inh | PNC assembly inh | HPGD block
O=C1C2CC=CCC2C(=O)N1SC(Cl)(Cl)Cl (configuration not stated) | 0.4µM* | . | 7.1µM*
CC(=O)[C@H]1[C@H](C#N)C[C@H]2[C@@H]3CC=C4C[C@@H](O)CC[C@]4(C)[C@H]3CC[C@@]21C | 0% | -19 | -5%
Cc1ccc(O)cc1 (tested in a mixture with another compound) | 5%[13.5 µM] | . | -19%
COc1ccc(C(=O)Nc2sc3c(c2C(=O)O)CC(C)(C)OC3)cc1 | 20µM* | 21 | ?
CCN(CC)CCN=Cc1c(O)n(Cc2ccco2)c(=O)[nH]c1=O | 11% | . | .
Cc1nn(Cc2ccccc2Cl)c(C)c1C(=O)NC1CCCc2ccccc21 (configuration not stated) | -10% | -28 | -7%
CN(C)[C@H]1C(=O)C(C(N)=O)=C(O)[C@]2(O)C(=O)C3=C(O)c4c(O)cccc4[C@@](C)(O)[C@H]3C[C@@H]12 | -9%[20.9 µM] | . | -20%
Cc1ccccc1C1=NCC(=O)N(CC(=O)N2CCCCC2)c2sc(C)c(C)c21 | ? | -14 | -7%
CC[C@H](C)[C@H](NC(=O)[C@H](CCCN=C(N)N)NC(=O)[C@H](CCCN=C(N)N)NC(=O)[C@H](CC(C)C)NC(=O)[C@H](Cc1ccccc1)NC(=O)CNC(=O)CNC(=O)[C@@H](N)Cc1ccc(O)cc1)C(=O)N[C@@H](CCCN=C(N)N)C(=O)N1CCC[C@H]1C(=O)N[C@@H](CCCCN)C(=O)N[C@@H](CC(C)C)C(=O)N[C@@H](CCCCN)C(=O)O | 3% | . | .
C=CCn1c(O)c(C=NCCN2CCNCC2)c(=O)[nH]c1=O | ? | 15 | -12%
O=C(c1ccc2c(c1)OCO2)N1CCC2(CC1)OCCO2 | 5% | -8 | 25µM*
O=c1[nH]c(=O)n(CCC2=CCCCC2)c(O)c1C=NCCN1CCNCC1 | 14µM* | 1 | -5%
CC(=O)Nc1ccc(N=Cc2c(O)n(Cc3ccco3)c(=O)[nH]c2=O)cc1 | 9.5µM* | . | .
C=CCc1c(C)[nH]c(=S)c(C#N)c1C | 4.5µM* | 28 | 4µM*
CCc1ccc(N2NC(=O)/C(=C/C=C/c3ccco3)C2=O)cc1 | 3.2µM* | -28 | -18%
CC1=NN(c2ccccc2)C(=O)C1/C=C1\C(=O)NC(=O)N(c2cc(C)cc(C)c2)C1=O (configuration not stated) | ? | -15 | -28%
COC(=O)C12CC3=C[C@H](CC3=O)Cc3ccccc3[C@@H]1CNC2=O (some centres not stated) | 7% | . | -11%
[N-]=[N+]=[N-] | 18µM* | . | -10%
NC(=O)Nc1ccc(C(=O)OCC(=O)Nc2ccc(Cl)cc2C(=O)c2ccccc2)cc1 | 3% | -29 | -5%
C(=NC1CCCCC1)=NC1CCCCC1 | -8% | . | -1%
N#Cc1ccc(N2CCNCC2)c(F)c1 | -1% | -23 | -2%
O=C(Oc1ccccc1)N1CCC[C@@]2(CCN(Cc3nccs3)C2)C1 | -4% | . | -5%
Clc1ccc(Cl)cc1 | 3% | . | -8%
O=C1NC(=O)N(c2ccc3c(c2)OCO3)C(=O)/C1=C\c1ccc(N2CCCCC2)o1 | ? | ? | -26%
CCN1C(=O)NC(=O)/C(=C\c2ccc(N3CCOCC3)cc2OC)C1=O | ? | 3 | ?
SMILES | ALDH1A1 inh | PNC assembly inh | HPGD block
CC(C)OP(=O)(OC(C)C)C(Nc1ccccc1)c1cccc2c1OCO2 (configuration not stated) | ? | -21 | -18%
CC1CCCN(C(=O)CCl)C1 (configuration not stated) | 0.63µM* | -116* | -6%
Cc1nn(C)c(C)c1-c1cccc2c1CCC(N(C)C)C2 (configuration not stated) | -15% | . | ?
Nc1ncc(P(=S)(N2CCOCC2)N2CCOCC2)s1 | 7% | 14 | -7%
COC(=O)C(O)C(O)(CCC(C)C)C(=O)OC1C(OC)=CC23CCCN2CCc2cc4c(cc2C13)OCO4 (configuration not stated) | 8% | . | 0%
CCC(=O)O[C@H]1CC[C@H]2[C@@H]3CCC4=CC(=O)CC[C@]4(C)[C@H]3CC[C@]12C | -9%[20.9 µM] | . | -5%
C[N+]1(C)CCO[C@](O)(c2ccc(-c3ccc([C@]4(O)C[N+](C)(C)CCO4)cc3)cc2)C1 | -6%[20.9 µM] | . | 0%
CCOP(=O)(c1ccccc1)C(O)c1ccc(F)cc1 (configuration not stated) | 24% | ? | -6%
C[C@H](Br)CN(C[C@H](C)Br)c1ccc2c(c1)Cc1ccccc1-2 | -8%[13.5 µM] | . | -17%
Nc1nc(=S)c2ncn([C@H]3O[C@@H](CO)[C@@H](O)[C@@H]3O)c2[nH]1 | ? | . | -16%
COc1ccc(-n2c(C)nc3cc(C(=O)N4CCC5(CC4)OCCO5)ccc32)cc1 | ? | 8 | 13µM*
C[C@H](NC(=O)[C@@H](N)Cc1ccc(O)cc1)C(=O)NCC(=O)N(C)[C@@H](Cc1ccccc1)C(=O)N[C@H](CO)CCS(C)=O (some centres not stated) | 6% | . | .
COC(=O)C1(O)CC2OC1(C)n1c3ccccc3c3c4c(c5c6ccccc6n2c5c31)C(=O)NC4 (configuration not stated) | -2%[13.5 µM] | . | -16%
